Source: PubChem BioAssay AID588405 (Sanford-Burnham Center for Chemical Genomics, 2011)
Among all 360,000 compounds or so, about 6,200 (1.7%) were called active. Only a selection was taken, and actives are over-represented in it overall. Values without a mark were called inactive.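 How the source made its calls: active means inhibition of at least 50% at 20 µM; inactive means the rest.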

Assay: inhibition of PEG-3 promoter activity – cell-based, HeLa, luciferase luminescence, primary screen (AID 588405)
Conditions: HeLa PEG-Prom luciferase reporter, overnight, at 20 µM, stronger effect = higher value

First: Cc1c(C(=O)NCc2ccc(C#N)cc2)sc(=O)n1Cc1ccc(C(=O)N(C)C)cc1
Second: COc1ccc(NC(=O)c2sc(=O)n(Cc3ccc(S(=O)(=O)N(C)C)cc3)c2C)cc1
The inhibition of the first is higher: 7.87% for the first, 2.16% for the second.

Compared with `Cn1cncc1C#Cc1c(-c2ccsc2)sc2ccccc12`, `CCOc1ccc2nc(/N=C/c3nc(-c4ccccc4)oc3O)sc2c1` is lower in inhibition: 44.3% for the first, -127% for the second.

Going from `COc1ccc2sc(-c3ccc(S(C)(=O)=O)cc3)c(-c3ccc(C(N)=O)cc3)c2c1` to `COc1ccc(-c2oc3ncn(Cc4ccco4)c(=N)c3c2-c2ccc(OC)cc2)cc1`, the inhibition rises from 3.59% to 9.27%.

Compared with `CCn1c(SCC(=O)Nc2ccc(C)cc2)nc2nc3c(cc2c1=O)CCCC3`, `COCCNC(=O)c1ccc(Cn2c(SCC(=O)NCC3CCCO3)nc3ccc(Br)cc3c2=O)cc1` (configuration not stated) is lower in inhibition: 10.5% for the first, -11.8% for the second.

First: CCNC(=S)Nc1ccc2c(c1)c(=O)n(C)n2Cc1ccc(Cl)cc1
Second: Fc1cccc(Cc2c(-c3ccc(Cl)cc3)nc3ccc(Cl)cn23)c1
The inhibition of the first is higher: -3.64% for the first, -75.2% for the second.

First: CC1(C)Cc2nc3sc4c(SCC(=O)NC(c5ccccc5)c5ccccc5)ncnc4c3cc2CO1
Second: CC1C(=O)N(Cc2ccccc2)c2ccccc2N1C(=O)c1ccccc1 (configuration not stated)
The inhibition of the first is lower: -23% for the first, 21.3% for the second.

Going from `Cc1ccccc1S(=O)(=O)NC(=O)C1(C)CCN1C(=O)C1(c2ccc(Cl)cc2)CC1` (configuration not stated) to `CCN(CC(=O)Nc1c(F)cccc1F)C(=O)c1ccc(S(=O)(=O)N2CCCCC2)cc1`, the inhibition falls from 15.9% to 3.57%.

First: Cc1cccc(-c2cnc(C(O)c3ccc4ccccc4c3)[nH]2)c1 (configuration not stated)
Second: OC(c1cc(Cl)cc(Cl)c1)c1ncc(-c2ccccc2C(F)(F)F)[nH]1 (configuration not stated)
The inhibition of the first is lower: 5.95% for the first, 35.8% for the second.

Going from `Cc1nc2c(OCc3ccc(Cl)cc3Cl)cccn2c1N(C)CC1CC1` to `CN(C)CCN(C(=O)C1=COCCO1)c1nc2ccc(Cl)cc2s1`, the inhibition falls from 27.9% to -91.5%.

First: CCCN1CCn2c3c(c4cc(Br)ccc42)CCCC31 (configuration not stated)
Second: CCCNC(=O)c1cc(C2CCCCN2S(=O)(=O)c2ccc(C#N)cc2)on1 (configuration not stated)
The inhibition of the first is lower: -52.1% for the first, -6.28% for the second.

Compared with `CNC(=O)NC(=O)C(OC(=O)c1cccc(S(=O)(=O)N2CCCCC2)c1)c1ccccc1` (configuration not stated), `COc1cc(C(=O)NNC(=O)c2ccc(S(=O)(=O)N3CCCCC3)cc2)cc(OC)c1OC` is lower in inhibition: 8.72% for the first, 3.84% for the second.

Compared with `OCCN1CCN(c2ncnc3c2ncn3[C@H]2CN(Cc3ccco3)C[C@@H](CO)O2)CC1`, `COCCNc1ncnc2c1ncn2[C@H]1CN(Cc2ccc(OC)cc2)C[C@@H](CO)O1` is lower in inhibition: -0.36% for the first, -12.7% for the second.

Compared with `Cc1ccccc1Cn1c(C)c(C(=O)NCc2cccc(C(F)(F)F)c2)sc1=O`, `CC(C)(C)N1C(=O)c2c(C(=O)OCc3ccccc3)[nH]c(-c3ccccc3)c2C1=O` is higher in inhibition: -0.27% for the first, 24.2% for the second.

Going from `CC(C)CC(N=C1NC(C)(C)Cc2ccccc21)C(=O)O` (configuration not stated) to `Cc1nc2c(c(C)nn2-c2ccccc2)c(C)c1C`, the inhibition rises from 0.64% to 21.8%.

Going from `COc1cc(C(C(=O)NC2CCCC2)N(Cc2ccccc2)C(=O)c2snc(C(N)=O)c2N)ccc1O` (configuration not stated) to `NC(=O)c1nsc(C(=O)N(CC(=O)NCc2ccc(F)cc2)Cc2ccco2)c1N`, the inhibition rises from -1.6% to 17.3%.

Compared with `CCOC(=O)C1(C)CCCN(C(=O)c2ccc(N(C)C)cc2)C1` (configuration not stated), `CCCNC(=O)C1(C)CCCN(C(=O)c2cccc(OC(C)=O)c2C)C1` (configuration not stated) is lower in inhibition: 0.13% for the first, -1.66% for the second.

Compared with `Cc1cc(C)n2nc(C(=O)OC(C)C(=O)c3cc(C)c(C)cc3C)nc2n1` (configuration not stated), `COc1ccc(C)cc1NC(=O)c1[nH]c(C)c(C(C)=O)c1C` is higher in inhibition: -10.9% for the first, 4.55% for the second.

Going from `CSCCC(NS(=O)(=O)c1ccc2c(c1)oc(=O)n2C)C(=O)NC1CCCc2ccccc21` (configuration not stated) to `O=S(=O)(c1ccc2c(c1)OCCO2)N1CCc2ccccc21`, the inhibition rises from 3.82% to 25.9%.

Compared with `CC1=C(C(=O)N(C(C)C)C(C)C)CC(CC(=O)NCCCCc2ccccc2)C(=O)N1CCC1=CCCCC1` (configuration not stated), `CC1=C(C(=O)N2CCOCC2)CC(CC(=O)NCc2cccs2)C(=O)N1CCCN1CCCC1=O` (configuration not stated) is lower in inhibition: 18.7% for the first, 0.54% for the second.

First: O=C(NC1CC1)C1=C[C@H](c2c[nH]c3ccccc23)C[C@H](OCc2ccc(CO)cc2)O1
Second: O=C(Nc1cccc2ccccc12)NC1CC1
The inhibition of the first is lower: -8.53% for the first, 6.64% for the second.

Compared with `O=C(Nc1cccc2ccccc12)c1onc2c1CCCC2`, `O=C(Nc1ccc2ccccc2c1[N+](=O)[O-])c1ccccc1` is lower in inhibition: -211% for the first, -223% for the second.

First: COc1ccc(C(=O)N2CCCCC2c2cc(C(=O)Nc3ccc(F)c(Cl)c3)no2)cc1 (configuration not stated)
Second: N#Cc1cccc(NC(=O)c2cc(C3CCCCN3C(=O)CCc3ccccc3)on2)c1 (configuration not stated)
The inhibition of the first is lower: 11.5% for the first, 23.6% for the second.

Compared with `Cc1nccn1-c1ccc(NC(=O)[C@H]2O[C@@H](n3cnc4c(N)ncnc43)[C@H](O)[C@@H]2O)cc1`, `COc1ccc(NC(=O)c2cn(-c3ccccc3)nc2SC)cc1` is lower in inhibition: 7.92% for the first, -78.1% for the second.

Compared with `CCc1nc2ccc(C(=O)NCc3ccc(OC)cc3)cn2c1N(CC)Cc1cccc(Br)c1`, `CCOc1cc(NS(=O)(=O)c2ccc(OC)cc2)c(OCC)cc1NC(C)=O` is lower in inhibition: 19.4% for the first, 11.6% for the second.

Going from `Cc1ccc(C(=O)N2CC(=O)Nc3ccc(F)cc3C2c2ccc(F)cc2)cc1` (configuration not stated) to `Cc1ccc(SCC(=O)N2CCN(c3ccc(F)cc3)CC2)cc1`, the inhibition falls from 17.9% to 8.76%.

First: CCc1ccc(/C=N/NC(=O)c2ccc(OC3CCCC3)cc2)s1
Second: CCN(C(=O)COc1ccc(C(=O)c2ccccc2)cc1)c1ccccc1
The inhibition of the first is higher: 14.5% for the first, 2.39% for the second.

First: CC1(C(=O)NCc2ccco2)Cc2c(-c3ccc4c(c3)OCO4)ccnc2O1 (configuration not stated)
Second: CCN(CC)CCN(C(=O)c1cc(Cl)sc1Cl)c1nc2cc3c(cc2s1)OCO3
The inhibition of the first is higher: 7.44% for the first, -57.9% for the second.

First: O=C(Nc1ncccc1O)c1ccc(C(=O)c2ccccc2)cc1
Second: CCOc1ncccc1C(=O)NNC(=O)c1cccc(S(=O)(=O)Nc2ccccc2OC)c1
The inhibition of the first is lower: -204% for the first, 6.59% for the second.

First: COc1ccc(N2C(=O)NC(NS(=O)(=O)c3ccc(Cl)cc3)(C(F)(F)F)C2=O)cc1 (configuration not stated)
Second: O=c1[nH]nc(SCCS(=O)(=O)c2ccc(F)cc2)n1-c1ccccc1C(F)(F)F
The inhibition of the first is higher: 10.8% for the first, -139% for the second.

Going from `CC1CC(C)CN(CC(=O)N2c3ccccc3CCc3ccccc32)C1` (configuration not stated) to `O=S(=O)(c1ccccc1)N1CCc2ccccc21`, the inhibition falls from 9.54% to 5.92%.

Going from `CCCC/C=C/c1cccc2nncn12` to `Cn1c(Cc2csc(N)n2)nnc1SC/C=C/c1ccccc1`, the inhibition falls from 2.91% to -0.48%.

First: Cn1c(=O)c2c(-c3cccc(Br)c3)c(C#N)c(N)nc2n(C)c1=O
Second: CC(C)(C)OC(=O)N1CCN(C(=O)c2[nH]c(C(F)(F)F)nc2-c2ccccc2)CC1
The inhibition of the first is higher: 7.56% for the first, 5.18% for the second.

Compared with `CCOC(=O)[C@H]1Nc2ccc(Cl)cc2[C@@H]2[C@H]1C1CC(c3ccccc31)N2C(=O)OCc1ccccc1` (some centres not stated), `CCN(CC)CCCNC(=O)Cn1cnc2sc(C)c(S(=O)(=O)N3CCN(c4ncccn4)CC3)c2c1=O` is lower in inhibition: 26.4% for the first, -7.38% for the second.

First: CCN(CC)CCNC(=O)Cn1cnc2sc(C)c(S(=O)(=O)N3CCOCC3)c2c1=O
Second: CCNC(=O)C1(C)CCCN(C(=O)c2c(C)noc2C)C1 (configuration not stated)
The inhibition of the first is higher: -0.66% for the first, -5.02% for the second.

For `COc1ccc2sc(-c3ccc(S(C)(=O)=O)cc3)c(C#Cc3cncn3C)c2c1`, the inhibition was 54.5% (active).
With `c1ccc2c(c1)C(=NC1CCCCC1)NC2=NC1CCCCC1` the inhibition was 101% (active).
With `OC(CNCC1CCCO1)Cn1c2ccc(Br)cc2c2cc(Br)ccc21` (configuration not stated) the inhibition was 104% (active).
With `CCN1/C(=C\c2ccc3ccccc3[n+]2CC)Sc2cc(C)ccc21` the inhibition was 95.8% (active).
For `COc1ccc(CNC(=O)C(c2ccc(O)cc2)N(Cc2ccco2)C(=O)c2snc(C(N)=O)c2N)cc1` (configuration not stated), the inhibition was 56.7% (active).
For `COc1cccc2c1C(=O)c1c(O)c3c(c(O)c1C2=O)CC(O)(C(C)=NNC(=O)c1ccc(Cl)c(Cl)c1)CC3OC1CC(N)C(O)C(C)O1` (configuration not stated), the inhibition was 98.3% (active).
In the case of `O=C(Nc1cccc2ccccc12)c1[nH]c(-c2ccccc2)c2c1C(=O)N(C1CC1)C2=O`, the inhibition is reported as 52.8% (active).
With `CCN1CCC2(CC1)N=C(c1ccc(F)cc1)C(=S)N2C(=O)c1ccc(C)cc1` the inhibition was 90% (active).
For `O=C(NC1=CC(=O)c2ccccc2C1=O)c1ccccc1`, the inhibition was 106% (active).
For `COc1cc(NS(=O)(=O)c2ccc3ccccc3c2)c2ncccc2c1`, the inhibition was 54.5% (active).
In the case of `O=C1C(Cl)=C(Oc2ccccc2)C(=O)c2ccccc21`, the inhibition is reported as 104% (active).
In the case of `CC1C(C)N(C(=O)CCl)c2ccccc2N1C(=O)CCl` (configuration not stated), the inhibition is reported as 99.2% (active).
For `CSc1nc2ccc(S(=O)(=O)N3CCc4ccccc43)cc2s1`, the inhibition was 52.1% (active).
With `CSc1ccc(-c2c(C#N)c(N)nc3c2c(C)nn3-c2ccccc2)cc1` the inhibition was 76.2% (active).
With `COc1ccc(-c2oc3ncnc(NCCCO)c3c2-c2ccc(OC)cc2)cc1` the inhibition was 56.5% (active).
For `CCN(CC)CCNC(=O)c1sc2ncn(CC(=O)Nc3ccc(C)c(Cl)c3)c(=O)c2c1C`, the inhibition was 87.1% (active).
In the case of `CCc1ccc2nc(N(CCCN(C)C)C(=O)c3ccc4c(c3)OCCO4)sc2c1`, the inhibition is reported as 76% (active).
For `CN(C)CCCN(C(=O)c1ccc(S(=O)(=O)N2CCCCCC2)cc1)c1nc2ccc(Br)cc2s1`, the inhibition was 57.8% (active).
In the case of `CCOc1ccc2nc(N(CCCN(C)C)C(=O)c3ccc(C(=O)c4ccccc4)cc3)sc2c1`, the inhibition is reported as 105% (active).
